# Reference: the supplement of paper PMC4237247
# System: HeLa
# Assay: percent cells in G1 phase; higher = more G1 arrest
# Settings: 10 µM; 20 h; hit class: G1-phase inhibitor
# Procedure: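 HTS of 79,827 drug-like compounds at 10 uM. HeLa cells in 384-well plates were treated for 20 h, fixed, stained with Vybrant DyeCycle Green and scanned on an Acumen eX3 cytometer to give per-well cell cycle profiles (% cells in each phase). The plate Z' was 0.51. Only hits are listed: G1 hits >4 SD and S hits >5 SD from the mean.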
row,Structure (SMILES),percent cells in G1 phase
1,C[C@@H]1O[C@@H](O[C@H]2C[C@@H](O)[C@]3(CO)[C@H]4[C@H](O)C[C@]5(C)[C@@H](C6=CC(=O)OC6)CC[C@]5(O)[C@@H]4CC[C@]3(O)C2)[C@H](O)[C@H](O)[C@H]1O,70.1%
2,C/C=C(/C)C(=O)O[C@H]1C(C)=C2[C@H]([C@@H]1OC(=O)CCCCCCC)[C@@](C)(OC(C)=O)C[C@H](OC(=O)CCC)[C@@]1(O)[C@H]2OC(=O)[C@@]1(C)O,81.5%
3,C/C(=C\c1ccc(Cl)cc1)[N+](=O)[O-],69.2%
4,CNc1ccc2oc(C[C@H]3O[C@@]4(CC[C@H]3C)O[C@H]([C@H](C)C(=O)c3ccc[nH]3)[C@H](C)C[C@H]4C)nc2c1C(=O)O,84.7%
5,CC(C)(C)c1cc(C=C(C#N)C#N)cc(C(C)(C)C)c1O,75.1%
6,O=[N+]([O-])c1ccc(NCCO)c2ncccc12,69.5%
7,CNC1CC2OC(C)(C1OC)n1c3ccccc3c3c4c(c5c6ccccc6n2c5c31)C(=O)NC4 (centres undefined),86.7%
8,C[C@@H]1C[C@@H]([C@H](O)CC2CC(=O)NC(=O)C2)C(=O)[C@@H](C)C1 [Cycloheximide],77%
9,C[C@@]12C(=O)OC(=O)[C@]1(C)[C@H]1CC[C@@H]2O1,70.6%
